From PubChem BioAssay (Tox21) come the findings set out here.

The structures appear in SMILES notation. Results filed as inconclusive are left out. Activity calls are given as the source filed them. Unless noted, the call rests on the fitted dose curve; in most records, active means well fitted curve in the direction sought with a large enough effect in the repeat runs; inconclusive means weak or mixed curves; inactive means no such curve, though single readings can be large; an effect the other way counts as inactive or inconclusive.

Assay [1] is described as follows: qHTS assay to identify aromatase inhibitors - cell viability counter screen (AID 743084).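 Further: cells stimulated with testosterone during compound exposure; nearly all actives have a fitted effect of over 55% in size.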 Further: potency means the concentration at half of the fitted maximal effect.
Assay [2] deals with Aryl hydrocarbon receptor (Homo sapiens) (UniProt P35869). The assay can be described thus: qHTS assay to identify small molecule that activate the aryl hydrocarbon receptor (AhR) signaling pathway (AID 743085). Further: nearly all actives have a fitted effect of over 15% in size. Further: potency means the concentration at half of the fitted maximal effect.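 On activation: HG2L7.5c1 human HepG2 liver cells with stably integrated DRE-driven firefly reporter; series mostly up to about 70 µM.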 In short, it runs like this:
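Compounds were tested in HepG2 hepatocellular carcinoma cells harbouring a stably integrated luciferase gene under control of 20 DREs. Increased reporter signal after 24 h treatment at 37C was taken as AhR activation.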
(Quantitative high-throughput screening tests each substance at several concentrations.)

A short description of assay [3]: qHTS assay to identify small molecule that activate the aryl hydrocarbon receptor (AhR) signaling pathway - cell viability counter screen (AID 743086). Further: nearly all actives have a fitted effect of over 45% in size. Further: potency means the concentration at half of the fitted maximal effect. In short, it runs like this: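 HepG2-AhR-luc (HG2L7.5c1) cells, 4000/well, treated 24 h at 37 C with compound; viability measured as CellTiter-Fluor fluorescence after 30 min in the same wells as the luciferase read.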

For assay [4], the target named is Peroxisome proliferator-activated receptor gamma (Homo sapiens) (UniProt P37231). The experiment in a line: qHTS assay to identify small molecule agonists of the peroxisome proliferator-activated receptor gamma (PPARg) signaling pathway (AID 743094; active means well fitted activation curve with a large enough effect in the signal ratio in the repeat runs, not every such curve was filed as active; the % refers to the signal ratio; further: potency means the concentration at half of the fitted maximal effect). In short, it runs like this:
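HEK293H PPARg-bla cells, 5 h settle at 37C/5% CO2; compound (DMSO) 17 h, 37C; B/G FRET substrate 1 h RT; fluorescence intensity read-out. qHTS format.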

Assay [5] is described as follows: qHTS assay to identify small molecule antagonists of the peroxisome proliferator-activated receptor gamma (PPARg) signaling pathway - cell viability counter screen (AID 743194). Further: nearly all actives have a fitted effect of over 55% in size. Further: potency means the concentration at half of the fitted maximal effect. In short, it runs like this: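 Cytotoxicity counter screen in PPARg-bla HEK293H cells, same wells as reporter assay. Compounds plus 50 nM rosiglitazone (final) for 17 h at 37 C, then viability read by CellTiter-Glo luminescence.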

A short description of assay [6]: qHTS assay for small molecule agonists of the antioxidant response element (ARE) signaling pathway - cell viability counter screen (AID 743203; calls by dose curve; further: nearly all actives have a fitted effect of over 55% in size; further: potency means the concentration at half of the fitted maximal effect). In outline:
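Luminescence read-out (CellTiter-Glo, 30 min at room temperature) measured cell viability in the same wells as the ARE beta-lactamase reporter. HepG2 ARE-bla cells were treated with compounds for 16 hrs at 37C/5% CO2.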

The nature of assay [7]: qHTS assay for small molecule activators of the heat shock response signaling pathway - cell viability counter screen (AID 743209). Further: nearly all actives have a fitted effect of over 50% in size. In outline:
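HSE-bla HeLa; 1500 cells/well; overnight 37 C, 5% CO2; compound 5 h 37 C; LiveBLAzer B/G substrate 2.5 h RT; CellTiter-Glo 30 min RT; luminescence.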

A short description of assay [8]: qHTS assay to identify small molecule agonists of the peroxisome proliferator-activated receptor delta (PPARd) signaling pathway - cell viability counter screen (AID 743211). Further: nearly all actives have a fitted effect of over 55% in size. Further: potency means the concentration at half of the fitted maximal effect. In short, it runs like this:
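Counter screen for cytotoxicity run in parallel with the PPARd reporter screen. Beta-lactamase reporter HEK293H cells exposed to compounds 17 h; ATP-based CellTiter-Glo luminescence quantified viability.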

Assay [9] concerns the target Peroxisome proliferator-activated receptor delta (Homo sapiens) (UniProt Q03181). The experiment in a line: qHTS assay to identify small molecule agonists of the peroxisome proliferator-activated receptor delta (PPARd) signaling pathway (AID 743212; calls by dose curve; further: potency means the concentration at half of the fitted maximal effect). In short, it runs like this:
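Read-out: beta-lactamase FRET fluorescence after 2 h room-temperature incubation with LiveBLAzer B/G substrate. Cells were HEK293H carrying a UAS-bla reporter for PPARd, treated at 37 C with DMSO-dissolved compounds.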

Assay [10] in a line: qHTS assay to identify small molecule antagonists of the peroxisome proliferator-activated receptor delta (PPARd) signaling pathway - cell viability counter screen (AID 743213). Further: nearly all actives have a fitted effect of over 50% in size. Further: potency means the concentration at half of the fitted maximal effect. In outline:
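Viability counter-screen, qHTS format: PPARd-bla HEK293H, L165041 300 nM final, 17 h compound exposure at 37 C, CellTiter-Glo luminescence after 30 min RT.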

The target in assay [11] is Peroxisome proliferator-activated receptor delta (Homo sapiens) (UniProt Q03181). The experiment in a line: qHTS assay to identify small molecule antagonists of the peroxisome proliferator-activated receptor delta (PPARd) signaling pathway (AID 743215; active means well fitted inhibition curve with a large enough effect in the signal ratio in the repeat runs, not every such curve was filed as active; the % refers to the signal ratio;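 further: cells stimulated with agonist L165041 at 300 nM final during compound exposure; series mostly up to about 62 µM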). In outline:
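HEK293H GeneBLAzer PPARd UAS-bla reporter cells; cpd + L165041 300 nM final, 17 h 37 C; LiveBLAzer B/G FRET substrate 2 h RT; fluorescence intensity read-out. Antagonist mode.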

Assay [12] in a line: qHTS assay to identify small molecule antagonists of the farnesoid-X-receptor (FXR) signaling pathway - cell viability counter screen (AID 743221; active means well fitted cell-killing curve with a large enough effect in the repeat runs, not every such curve was filed as active; further: nearly all actives have a fitted effect of over 50% in size; further: potency means the concentration at half of the fitted maximal effect). In outline: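 Multiplexed counter screen: viability of FXR-bla HEK 293T cells under agonist stimulation by chenodeoxycholic acid (50 uM, final) and test compound for 16 h at 37 C, measured by CellTiter-Glo luminescence in the reporter wells.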

Assay [13] addresses Vitamin D3 receptor (Homo sapiens) (UniProt P11473). The assay can be described thus: qHTS assay to identify small molecule agonists of the vitamin D receptor (VDR) signaling pathway (AID 743222; calls by dose curve). In outline:
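Beta-lactamase reporter readout (LiveBLAzer B/G FRET, 2 h RT) in VDR-bla cells after 16 h compound treatment at 37C, 5% CO2; cells pre-incubated 4 h before pin transfer of DMSO solutions.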

For assay [14] the target is unchanged. The experiment in a line: qHTS assay to identify small molecule antagonists of the vitamin D receptor (VDR) signaling pathway (AID 743223; active means well fitted inhibition curve with a large enough effect in the signal ratio in the repeat runs, not every such curve was filed as active; the % refers to the signal ratio). In short, it runs like this: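 Cells carrying a VDR-driven beta-lactamase reporter (VDR-bla) were co-treated with compound and 3 nM final 1alpha,25-dihydroxyvitamin D3 for 16 h at 37C; reporter activity was measured as FRET substrate fluorescence after 2 h at room temperature.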

The nature of assay [15]: qHTS assay for small molecule agonists of the antioxidant response element (ARE) signaling pathway (AID 743202; active means well fitted activation curve with a large enough effect in the signal ratio in the repeat runs, not every such curve was filed as active; the % refers to the signal ratio; further: potency means the concentration at half of the fitted maximal effect). In short, it runs like this:
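HepG2 ARE-bla reporter line, 2,000 cells/well; 5 h preincubation 37 C/5% CO2; compound (DMSO) 16 h 37 C; B/G FRET substrate 2 h RT; fluorescence intensity.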

Assay [16] is described as follows: qHTS assay to identify small molecule agonists of the farnesoid-X-receptor (FXR) signaling pathway - cell viability counter screen (AID 743218). Further: nearly all actives have a fitted effect of over 45% in size. In short, it runs like this: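 Luminescence from CellTiter-Glo, read after 30 min at RT, reports viability of GeneBLAzer FXR-UAS-bla HEK 293T cells treated 16 h with compounds in the wells used for the beta-lactamase reporter.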

Assay [17] is described as follows: qHTS assay for small molecule activators of the heat shock response signaling pathway (AID 743210; active means well fitted activation curve with a large enough effect in the signal ratio in the repeat runs, with a control signal flat, not every such curve was filed as active; the % refers to the signal ratio; further: series mostly up to about 63 µM). In short, it runs like this: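 Beta-lactamase reporter read-out: FRET substrate fluorescence after 2.5 h at RT, following 5 h compound treatment at 37 C of HeLa cells carrying HSE-driven bla reporter; quantitative HTS format.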
Assay [18] has as its target Bile acid receptor (Homo sapiens) (UniProt Q96RI1). The assay can be described thus: qHTS assay to identify small molecule antagonists of the farnesoid-X-receptor (FXR) signaling pathway (AID 743217; active means well fitted inhibition curve with a large enough effect in the signal ratio in the repeat runs, not every such curve was filed as active; the % refers to the signal ratio). In outline: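 Read-out: beta-lactamase FRET fluorescence (LiveBLAzer B/G substrate, 2 h, room temperature) in GeneBLAzer FXR-UAS-bla HEK 293T cells. Compounds were co-dosed with 50 uM chenodeoxycholic acid (final) and incubated 16 h at 37 °C.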

The target is the same in assay [19]. The assay can be described thus: qHTS assay to identify small molecule agonists of the farnesoid-X-receptor (FXR) signaling pathway (AID 743220; active means well fitted activation curve with a large enough effect in the signal ratio in the repeat runs, not every such curve was filed as active; the % refers to the signal ratio). In short, it runs like this: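 FXR-UAS-bla HEK 293T cells carrying a UAS-driven beta-lactamase reporter were plated for 5 h at 37C/5% CO2, then exposed to DMSO-dissolved Tox21 10K compounds for 16 h at 37C. A LiveBLAzer B/G FRET substrate was loaded for 2 h at room temperature before fluorescence reading.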

Assay [20] concerns the target Peroxisome proliferator-activated receptor gamma (Homo sapiens) (UniProt P37231). The assay can be described thus: qHTS assay to identify small molecule antagonists of the peroxisome proliferator-activated receptor gamma (PPARg) signaling pathway (AID 743191; calls by dose curve; further: nearly all actives have a fitted effect of over 30% in size; further: potency means the concentration at half of the fitted maximal effect). In short, it runs like this: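 GeneBLAzer PPARg UAS-bla HEK293H cells, 5 h post-plating, exposed to compounds 17 h at 37C. LiveBLAzer B/G FRET substrate added for 1 h at room temperature; beta-lactamase reporter read by fluorescence intensity.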

Chain of Aryl hydrocarbon receptor (Homo sapiens) (P35869 whole entry, looked up): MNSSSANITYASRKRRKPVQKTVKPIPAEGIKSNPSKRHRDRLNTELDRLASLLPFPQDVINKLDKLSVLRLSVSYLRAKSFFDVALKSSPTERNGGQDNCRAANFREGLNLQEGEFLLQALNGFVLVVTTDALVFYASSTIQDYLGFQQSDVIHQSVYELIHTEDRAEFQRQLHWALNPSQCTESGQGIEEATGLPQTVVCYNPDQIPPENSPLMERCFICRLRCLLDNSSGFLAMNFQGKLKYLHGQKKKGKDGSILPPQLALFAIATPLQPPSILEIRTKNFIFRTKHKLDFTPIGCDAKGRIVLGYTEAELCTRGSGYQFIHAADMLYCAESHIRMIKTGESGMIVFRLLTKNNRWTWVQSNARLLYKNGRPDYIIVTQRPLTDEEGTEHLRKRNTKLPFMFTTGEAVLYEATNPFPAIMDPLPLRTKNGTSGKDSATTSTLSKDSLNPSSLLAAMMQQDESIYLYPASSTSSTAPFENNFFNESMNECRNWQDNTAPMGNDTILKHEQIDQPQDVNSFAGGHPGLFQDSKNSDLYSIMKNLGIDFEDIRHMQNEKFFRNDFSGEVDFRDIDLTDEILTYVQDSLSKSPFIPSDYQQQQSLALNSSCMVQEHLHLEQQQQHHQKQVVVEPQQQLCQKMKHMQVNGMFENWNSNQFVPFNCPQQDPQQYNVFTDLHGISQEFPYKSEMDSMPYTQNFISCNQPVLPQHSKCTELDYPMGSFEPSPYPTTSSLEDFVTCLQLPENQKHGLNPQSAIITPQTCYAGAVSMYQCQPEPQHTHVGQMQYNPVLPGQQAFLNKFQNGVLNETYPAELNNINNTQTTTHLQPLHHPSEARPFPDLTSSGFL
Chain of Bile acid receptor (Homo sapiens) (Q96RI1 whole entry, looked up): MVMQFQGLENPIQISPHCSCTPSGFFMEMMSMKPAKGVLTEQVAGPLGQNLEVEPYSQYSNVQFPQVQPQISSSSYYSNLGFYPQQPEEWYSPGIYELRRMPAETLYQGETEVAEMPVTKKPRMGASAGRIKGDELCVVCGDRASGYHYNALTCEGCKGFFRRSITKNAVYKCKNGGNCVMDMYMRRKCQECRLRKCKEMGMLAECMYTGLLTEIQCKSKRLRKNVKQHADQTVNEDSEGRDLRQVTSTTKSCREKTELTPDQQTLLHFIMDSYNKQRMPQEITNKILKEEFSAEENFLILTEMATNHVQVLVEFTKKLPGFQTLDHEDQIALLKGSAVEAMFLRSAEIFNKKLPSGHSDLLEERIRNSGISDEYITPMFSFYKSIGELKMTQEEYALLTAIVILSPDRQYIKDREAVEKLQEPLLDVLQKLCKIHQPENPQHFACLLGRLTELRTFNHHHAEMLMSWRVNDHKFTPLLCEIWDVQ
Chain of Vitamin D3 receptor (Homo sapiens) (P11473 whole entry, looked up): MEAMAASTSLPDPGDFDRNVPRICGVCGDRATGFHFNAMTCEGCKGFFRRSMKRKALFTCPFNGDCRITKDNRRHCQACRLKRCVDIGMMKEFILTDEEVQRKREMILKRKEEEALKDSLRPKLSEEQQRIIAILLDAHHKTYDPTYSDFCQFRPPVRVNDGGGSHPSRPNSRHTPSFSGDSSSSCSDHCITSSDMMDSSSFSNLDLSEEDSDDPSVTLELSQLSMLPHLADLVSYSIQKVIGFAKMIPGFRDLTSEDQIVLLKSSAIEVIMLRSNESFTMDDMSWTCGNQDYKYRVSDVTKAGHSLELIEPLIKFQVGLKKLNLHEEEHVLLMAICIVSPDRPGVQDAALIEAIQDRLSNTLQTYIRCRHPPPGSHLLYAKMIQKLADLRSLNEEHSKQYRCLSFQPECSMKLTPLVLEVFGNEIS
Chain of Peroxisome proliferator-activated receptor delta (Homo sapiens) (Q03181 whole entry, looked up): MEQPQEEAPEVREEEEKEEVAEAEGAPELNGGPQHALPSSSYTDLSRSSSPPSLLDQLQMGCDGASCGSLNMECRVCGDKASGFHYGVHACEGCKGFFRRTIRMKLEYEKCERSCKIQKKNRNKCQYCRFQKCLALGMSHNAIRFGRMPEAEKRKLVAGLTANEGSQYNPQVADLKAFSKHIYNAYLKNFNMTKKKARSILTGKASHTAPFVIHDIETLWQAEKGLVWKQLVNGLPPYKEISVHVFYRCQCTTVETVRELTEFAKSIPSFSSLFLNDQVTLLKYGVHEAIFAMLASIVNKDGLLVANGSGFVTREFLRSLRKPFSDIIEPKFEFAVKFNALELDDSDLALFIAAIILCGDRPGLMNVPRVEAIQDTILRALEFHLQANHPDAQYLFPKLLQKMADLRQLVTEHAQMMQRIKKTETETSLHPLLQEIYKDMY
Chain of Peroxisome proliferator-activated receptor gamma (Homo sapiens) (P37231 whole entry, looked up): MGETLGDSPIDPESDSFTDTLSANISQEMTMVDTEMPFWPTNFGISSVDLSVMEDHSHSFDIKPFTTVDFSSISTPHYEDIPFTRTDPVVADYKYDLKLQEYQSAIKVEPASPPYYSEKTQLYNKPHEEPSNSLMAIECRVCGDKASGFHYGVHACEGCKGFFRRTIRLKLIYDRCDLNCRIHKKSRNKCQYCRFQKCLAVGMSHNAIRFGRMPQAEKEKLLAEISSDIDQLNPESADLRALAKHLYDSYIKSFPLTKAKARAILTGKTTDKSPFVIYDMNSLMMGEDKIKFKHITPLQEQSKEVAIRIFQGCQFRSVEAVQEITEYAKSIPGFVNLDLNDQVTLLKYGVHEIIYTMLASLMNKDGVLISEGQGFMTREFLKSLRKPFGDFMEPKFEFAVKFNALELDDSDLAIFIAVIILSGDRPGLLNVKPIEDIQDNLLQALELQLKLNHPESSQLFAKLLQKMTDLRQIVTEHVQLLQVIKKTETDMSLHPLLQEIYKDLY

Turning to `CO/N=C(/C(=O)N[C@@H]1C(=O)N2C(C(=O)O)=C(COC(N)=O)CS[C@H]12)c1ccco1`, the Potency entry in assay [1], in assay [2], in assay [3], in [4], in [5] and in assay [6] was “inactive” throughout. For the same compound, the Potency entry in assay [7], in assay [8], in assay [9], in assay [10], in [11] and in assay [12] was “inactive” in each case. In addition, the Potency result in assay [13] and in assay [14] was “inactive” each time.
For the compound `O=Cc1c2ccccc2c(Cl)c2ccccc12`, the Potency entry in assay [1], in [2], in [3], in [5], in assay [6] and in [7] was “inactive” each time. The Potency result in [8], in assay [10], in assay [11], in assay [13] and in assay [14] was “inactive” throughout. Also, the Potency was 9.53 µM (active) in [4], 29.9 µM (active) in assay [15] and 10.7 µM (active) in [9].
For `CC1=C(CC=O)C(C)(C)CCC1`, the Potency result in assay [1], in assay [2], in assay [3], in [4], in assay [5] and in [15] was “inactive” throughout. Besides, the Potency entry in assay [6], in [8], in assay [10], in assay [16] and in assay [12] was “inactive” each time.
In the case of `O=C1c2ccccc2C(=O)C1c1ccc(Br)cc1`, the Potency result in [1], in assay [3], in [4], in assay [5], in assay [6] and in assay [7] was “inactive” throughout. The Potency entry in [8], in assay [10], in [11], in assay [16], in assay [13] and in assay [14] was “inactive” each time. Also, in assay [2], the Potency is 11.9 µM (active).
With `O=C(Nc1cccc2c(=O)cc(-c3nn[nH]n3)oc12)c1ccc(OCCCCc2ccccc2)cc1`, the Potency result in [1], in assay [2], in assay [3], in assay [4], in assay [5] and in assay [7] was “inactive” throughout. For the same compound, the Potency entry in assay [17], in assay [9] and in assay [11] was “inactive” throughout. Also, the Potency in [6] is 29.8 µM (active).
Regarding `C=C(C)C(=O)OCCOCCOC(=O)C(=C)C`, the Potency entry in assay [1], in [2], in assay [3], in assay [4], in assay [5] and in assay [6] was “inactive” each time. Also, the Potency result in [7], in assay [17], in assay [8], in [9], in assay [10] and in [11] was “inactive” in each case. The Potency entry in assay [18], in assay [19], in [12] and in assay [14] was “inactive” in each case.
Turning to `C[C@@H](CN(C)C)CN1c2ccccc2Sc2ccccc21`, the Potency entry in [1], in [2], in assay [3], in assay [4], in assay [6] and in [7] was “inactive” throughout. For the same compound, the Potency result in assay [17], in [11], in assay [19] and in assay [13] was “inactive” each time. For the same compound, the Potency in assay [8] was 23.7 µM (active); in assay [10], 26.6 µM (active).
Take `Nc1cccc2c1CN(C1CCC(=O)NC1=O)C2=O` (configuration not stated): the Potency result in assay [1], in assay [2], in assay [3], in [20], in [5] and in assay [15] was “inactive” in each case. Moreover, the Potency entry in assay [6], in assay [7], in assay [17], in assay [8], in [9] and in assay [10] was “inactive” each time. The Potency entry in assay [11], in assay [16] and in [13] was “inactive” in each case.
With `C=CC(=O)[O-].C=CC(=O)[O-].[Zn+2]`, the Potency entry in [1], in assay [2], in assay [3], in assay [4], in [5] and in assay [6] was “inactive” each time. Besides, the Potency result in assay [7], in assay [8], in assay [9], in [10], in [11] and in assay [12] was “inactive” throughout. Moreover, the Potency entry in assay [13] and in [14] was “inactive” in each case.
As for `CC(=O)NC1(c2cccc(F)c2)CCN(CC[C@@]2(c3ccc(Cl)c(Cl)c3)CN(c3ccccc3)C(=O)CO2)CC1`, the Potency in assay [1] was 48.7 µM (active); in assay [3] it was 43.4 µM (active); in [20] it was 43.8 µM (active); in assay [5], 34.8 µM (active); in [6], 19.4 µM (active); in assay [8], 13.8 µM (active). Further, the results for the Potency in assay [10] and in assay [12] were 21.9 µM (active) and 24.6 µM (active), respectively. For the same compound, the Potency result in assay [2], in [7], in assay [17], in [19] and in assay [13] was “inactive” each time.
